# Results reported in PubChem BioAssay (EPA / NIEHS).
# Calls of active or inactive are those of the source. The calls were made as follows: active = hit-call score of the fitted dose curve at least 0.9, where 1 is the maximum; inconclusive = response in the unintended direction; inactive = score below 0.9.
# Biological target: human Dual Specificity Protein Phosphatase 3 (DUSP3), DUSP3 (gene 1845) (UniProt P51452)
# Test: NVS_ENZ_hDUSP3: NovaScreen (NVS) Enzymatic Assay for human Dual Specificity Protein Phosphatase 3 (DUSP3) (AID 2283152)
# Method: NVS_ENZ_hDUSP3 is a biochemical, single-readout assay that uses extracted gene-proteins in a cell-free assay. Measurements were taken 0 hour after chemical dosing in a 96-well plate.NVS_ENZ_hDUSP3 is one of one assay component(s) measured or calculated from the NVS_ENZ_hDUSP3 assay. It is designed to make measurements of enzyme activity, a form of enzyme reporter, as detected with fluorescence intensity signals by Fluorescence technology.Data from the assay component NVS_ENZ_hDUSP3 was analyzed into 1 assay endpoint. This assay endpoint, NVS_ENZ_hDUSP3, was analyzed in the positive analysis fitting direction relative to DMSO as the negative control and baseline of activity. Using a type of enzyme reporter, loss-of-signal activity can be used to understand changes in the enzymatic activity as they relate to the gene DUSP3. Furthermore, this assay endpoint can be referred to as a primary readout, because this assay has produced multiple assay endpoints where this one serves a enzymatic activity function. To generalize the intended target to other relatable targets, this assay endpoint is annotated to the phosphatase intended target family, where the subfamily is dual-specific phosphatase.
# Binding assays used specific radioligands (tritiated, iodinated) with non-radioactive competitive displacement ligands in agonist or antagonist protocols (as indicated) and various reference compounds and inhibitors to titrate specific binding to receptors and transporters. Most enzyme assays (CYPs, kinases, phosphatases, proteases, HDACs) used recombinant protein and specific substrates (fluorescence mostly, some colorimetric and radioactive) and inhibitors, followed by a biochemical separation of substrate and product. All assays for the biochemical HTS were initially run in duplicate at a single concentration (10 uM for CYP450 assays and 25 uM for all others). […] Each assay was run with positive and negative controls, and concurrent controls on every plate. The follow-up (secondary) screen tested active chemical-pairs in concentration series, as well as a few additional assays not tested in the primary screen, some selected negative inactives, and several cases re-run in the concentration series for confirmatory purposes.
# Chain of human Dual Specificity Protein Phosphatase 3 (DUSP3), DUSP3 (gene 1845) (P51452 whole entry, looked up): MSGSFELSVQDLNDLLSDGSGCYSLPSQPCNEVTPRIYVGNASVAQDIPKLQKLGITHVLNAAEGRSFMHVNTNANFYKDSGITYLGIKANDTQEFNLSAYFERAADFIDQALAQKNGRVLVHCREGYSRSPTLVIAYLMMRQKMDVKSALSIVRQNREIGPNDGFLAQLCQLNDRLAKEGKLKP
Compound,AC50,outcome
Cc1ccc(N=C=O)cc1N=C=O,12.6 µM (active),–
COP(=S)(OC)SCN1C(=O)c2ccccc2C1=O,–,inactive
Nc1ccc(Cl)cc1N,6.31 µM (active),–
CCC[CH2][Sn]([Cl])([CH2]CCC)[CH2]CCC,6.34 µM (active),–
CCNS(=O)(=O)C(F)(F)C(F)(F)C(F)(F)C(F)(F)C(F)(F)C(F)(F)C(F)(F)C(F)(F)F,–,inactive
CCCCCCCCn1sccc1=O,26 µM (active),–
CN(C)[C@@H]1C(=O)C(C(N)=O)=C(O)[C@@]2(O)C(=O)C3=C(O)c4c(O)cccc4[C@@](C)(O)[C@H]3C[C@@H]12,7.39 µM (active),–
CC(C)(O)c1cnn2c(-c3ccc(F)c(-c4c(F)cccc4C#N)c3)cnc2n1,40.8 µM (active),–
C1=Cc2cccc3cccc1c23,–,inactive
Cc1cccc(N)c1N,25 µM (active),–
